Source: PubChem (National Center for Advancing Translational Sciences (NCATS))
HADH2 inh: blocks human hydroxyacyl-CoA dehydrogenase type II; recombinant HADH2, NADH fluorescence, beta-hydroxybutyryl-CoA; Potency, µM (top dose mostly 57.1 µM), for the others: at the highest dose activity change, negative = inhibition, actives largely listed as inhibitors; 73,000 tested, 3.4% active; AID 886; further: potency means the concentration at half of the fitted maximal effect; on the % scale 0 is the no-effect control and ±100 the full control effect; nearly all actives have a fitted effect of over 60% in size
Target sequence (Q99714 whole entry, looked up, one chain of several): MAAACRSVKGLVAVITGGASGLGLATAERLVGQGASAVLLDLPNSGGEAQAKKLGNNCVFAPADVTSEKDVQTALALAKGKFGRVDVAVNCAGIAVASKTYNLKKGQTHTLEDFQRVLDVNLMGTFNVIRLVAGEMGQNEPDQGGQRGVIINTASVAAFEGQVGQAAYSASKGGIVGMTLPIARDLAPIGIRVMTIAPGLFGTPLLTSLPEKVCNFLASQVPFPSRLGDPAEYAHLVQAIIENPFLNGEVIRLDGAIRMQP
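Read-out: 360 nm excitation, 450 nm emission, kinetic over 4 min. Conditions: His-tagged human HADH2 20 nM, pH 9.0 Tris with Tween-20, 1 mM NAD+, 90 uM beta-hydroxybutyryl-CoA.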
AID923: qHTS Assay for Allosteric/Competitive Inhibitors of Caspase-1: Spectroscopic Profiling in AFC Spectral Region; Potency, µM (doses to about 57.5 µM), for the others: top-dose fluorescence increase, actives largely listed as activators; 75,000 tested, 1.1% active; compound fluorescence, AFC spectral region (405/520 nm); further: potency means the concentration at half of the fitted maximal effect; 0% is about no effect
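Baseline compound fluorescence (AFC region, 405 nm ex/520 nm em) taken from the intercept of kinetic reads with 50 nM caspase-1 and 5 uM Ac-WEHD-AFC; normalized to an on-plate AFC standard curve; compounds titrated up to 57 uM.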
CRE Fsk mod: CRE-bla signaling modulation under forskolin stimulation; CHO CRE-bla reporter (cAMP response element driving beta-lactamase), forskolin EC10, beta-lactamase ratio; Potency, µM (titrated, usually from 38.2 µM), for inactives: top-dose activity change, negative = inhibition, most hits filed as activators; 71,000 tested, 2.5% active; AID 662; active means well fitted activation curve with a large enough effect in the signal ratio, with a control signal flat, not every such curve was filed as active; inconclusive means small, poorly fitted or top-dose-only effect, or effect the other way, or a change in a side signal; the % refers to the signal ratio; further: potency means the concentration at half of the fitted maximal effect; % of control where 0% means no effect
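Using CellSensor CRE-bla CHO cells in Opti-MEM with 0.5% dialyzed FBS, compounds were titrated with EC10 NKH 477 for 3 h at 37 °C. CCF4 ratio (460/530 nm) gave %Activity; AC50 derived.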
HSD17B inh: blocks hydroxysteroid 17-beta dehydrogenase activity. Q99714. recombinant HSD17B10, NADH fluorescence kinetic. Potency, µM (series often up to 57.1 µM), for inactives: top-dose activity change, negative = inhibition, most hits filed as inhibitors. 75,000 tested, 7.6% active. AID 893;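 further: the protocol describes HADH2 (HSD17B10) and not the HSD17B4 of the title; potency means the concentration at half of the fitted maximal effect; on the % scale 0 is the no-effect control and ±100 the full control effect; nearly all actives have a fitted effect of over 70% in size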
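Enzyme plus compound, 15 min room temperature; substrate mix added (NAD+ 1 mM, beta-hydroxybutyryl-CoA 90 uM final); plates read kinetically for NADH fluorescence. HADH2 was His-tagged, E. coli-derived, 20 nM.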
4MU fluor: 4-MU region autofluorescence. compound autofluorescence, 340/450 nm, 4-MU equivalents; stronger effect = higher value. max dye-equivalent concentration, M. 59,000 tested, 11% active; in the data active means max dye-equivalent concentration above about 10 nM; inconclusive means mostly about 1.1 nM to 9.6 nM
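Compounds in 100 mM Tris, pH 8.0, incubated 15 min at room temperature, then fluorescence read at 340 nm excitation/450 nm emission. Signal converted to 4-MU dye-equivalent concentration using an on-plate six-point 4-MU standard curve.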
A350 autofl: A350 region autofluorescence | max dye-equivalent concentration, M | AID 590 | Compound autofluorescence, 340/450 nm, Alexa 350 dye-equivalents; stronger effect = higher value | 59,000 tested, 11% active; in the data active means max dye-equivalent concentration above about 10 nM; inconclusive means mostly about 1.1 nM to 9.6 nM
Numbers without * were called inactive; [ ] = dose if it differs, or a comment. Most compounds without a hit are left out; they make up all but 14% or so of the library. Unless noted, the call rests on the fitted dose curve; in most records, active means well fitted curve in the direction sought with a large enough effect; inconclusive means small, poorly fitted or top-dose-only effect, or another doubt; inactive means no such curve, though single readings can be large; an effect the other way counts as inactive or inconclusive.

Screening Cc1ccc(Cl)cc1N1CCN(S(=O)(=O)c2ccc3c(c2)OCCO3)CC1 returned HADH2 inh 4.2%, AID923 1.9%, CRE Fsk mod 5.4%, HSD17B inh -0.3%, 4MU fluor inactive and A350 autofl inactive.
COCCN1Cc2cccc(C(=O)Nc3ccc(S(=O)(=O)N4CCCCCC4)cc3)c2C1=O was read as HADH2 inh 20.4%, AID923 1.4%, CRE Fsk mod 4.1%, HSD17B inh -1.5%, 4MU fluor inactive and A350 autofl inconclusive.
CCNC(=O)[C@H](C)/C=C/C(NC(=O)OCc1ccccc1)c1ccc(C(=O)OC)cc1 (stereo partly specified) was read as HADH2 inh -7.1%, AID923 0.7%, CRE Fsk mod -16.3% and HSD17B inh -3.5%.
Screening O=C1c2sc3nc4c(c(=O)n3c2C(=O)N1c1ccccc1)CCC4 returned HADH2 inh inconclusive, AID923 0.5%, CRE Fsk mod 8.0%, HSD17B inh -3.5%, 4MU fluor inconclusive and A350 autofl inconclusive.
For Cc1nc(N2CCOCC2)c2nc(-c3ccccc3)n(CCN3CCCCC3)c2n1 the results were HADH2 inh 9.9%, AID923 -2.5%, CRE Fsk mod 2.7% and HSD17B inh 25.1µM*.
For Cc1ccc(NC(=O)c2ccccc2O)cc1 the results were HADH2 inh -6.5%, AID923 -0.7%, CRE Fsk mod inconclusive, HSD17B inh inconclusive, 4MU fluor inconclusive and A350 autofl 1.17e-08M*.
`CCn1c(=O)[nH]c2cc(C(=O)N3CCN(c4ccccc4)CC3)ccc2c1=O` gave HADH2 inh 2.8%, AID923 -0.2%, CRE Fsk mod 4.1%, HSD17B inh -0.2%, 4MU fluor inactive and A350 autofl inactive.
CCCCCCC#Cc1cc(OC)c(OC)cc1C(N1CC(C)c2ccccc21)N1CC(C)c2ccccc21 (stereo unspecified) was read as HADH2 inh 5.5%[11.4 µM], AID923 -1.0%[11.5 µM] and HSD17B inh -23.6%[11.4 µM].
c1ccc2c(c1)CCCN2c1nc2ccccc2n2cnnc12 was read as HADH2 inh -10.4%, AID923 5.4%, CRE Fsk mod 5.0% and HSD17B inh -4.6%.
For CCCN1Cc2cccc(C(=O)NC3CCCC3)c2C1=O the results were HADH2 inh 4.7%, AID923 0.2%, CRE Fsk mod inconclusive, HSD17B inh 5.3%, 4MU fluor inactive and A350 autofl inactive.
`N#Cc1cccc(-c2nc(NCc3ccccc3)c3ccccc3n2)c1` gave HADH2 inh 3.5%, AID923 0.8%, CRE Fsk mod inconclusive, HSD17B inh inconclusive, 4MU fluor inactive and A350 autofl inactive.
Screening Cc1cc(Cl)c(OCCCn2cncn2)c(Br)c1 returned HADH2 inh 2.1%, AID923 -1.5%, CRE Fsk mod 7.2%, HSD17B inh -8.4%, 4MU fluor 2.07e-08M* and A350 autofl 1.81e-08M*.
Screening CCOc1nc(-c2ccccc2)ccc1-c1noc(-c2ccncc2)n1 returned HADH2 inh -7.9%, AID923 1.1%, CRE Fsk mod -2.3%, HSD17B inh 12.6µM*, 4MU fluor inconclusive and A350 autofl inconclusive.
`OCC#CCSc1nnc(-c2ccc(Br)cc2)o1` gave HADH2 inh 2.7%, AID923 -0.4%, CRE Fsk mod inconclusive, HSD17B inh -1.4%, 4MU fluor 4.79e-08M* and A350 autofl 5.03e-08M*.
Cc1ccc(-c2ccc(C(=O)O)[nH]2)cc1 was read as HADH2 inh -5.7%, AID923 1.8%, CRE Fsk mod -5.3%, HSD17B inh inconclusive, 4MU fluor 1.96e-08M* and A350 autofl 1.81e-08M*.
